These results are taken from ChEMBL document CHEMBL4513216, “Probing the Open Global Health Chemical Diversity Library for Multistage-Active Starting Points for Next-Generation Antimalarials” (ACS Infect Dis, 2020).

Among all 68,000 compounds or so, about 2,700 (4%) showed an effect of 50% or more. The full list was thinned out, with strong results kept by preference.

The test has as its system Plasmodium berghei. In words: Screen against P. berghei liver stage (PbLuc), transformed with Luciferase, at 2uM. Conditions: tested at 2 uM. It is filed as functional, HepG2.
Consider `CC(C1CC1)N(C)C(=O)c1ccc(-n2ncc(C#N)c2N)cc1` (centres undefined), for which the INHIBITION is on record as 26.2%.
Turning to `CCCc1cc(NC2CCc3nc(C(C)C)nn3C2)n2ncnc2n1` (centres undefined), the INHIBITION is recorded as -43.09%.
To `CCN1CCN(C2CCN(Cc3noc(C4CC4)n3)CC2)C1=O` belongs 24.65%; to `Cc1noc(C(C)Nc2ccc3c(c2)CCC3)n1` (centres undefined), -46.99%; to `CC(C)CN1C(=O)CC[C@H]2CN(Cc3ncc[nH]3)CC[C@H]21`, 20.74%.
Consider `COc1cc(C)nc(N2CCN(C(=O)CCc3cscn3)CC2)n1`, for which the INHIBITION is -8.58%.
In the case of `COc1ccc(CNC(=O)N2CCN(C)[C@@H]3CS(=O)(=O)C[C@@H]32)cc1` it was -47.18%.
Regarding `CN(C)C(=O)N1CCO[C@@H]2CC(COCc3cccnc3)C[C@H]21` (some centres undefined), the INHIBITION worked out at 20.01%.
Turning to `Cc1nc(C)n(CC2CCCN2Cc2ncc(C(C)(C)C)o2)n1` (centres undefined), the INHIBITION is listed as -39.72%.
As for `N#CCSCC(=O)NCC1CCCCC1`, the INHIBITION was -64.85%.
For the compound `Cc1cc(C)cc(CN2CCC3(CC2)CC(Nc2ncccn2)CO3)c1` (centres undefined), the INHIBITION is recorded as 24.43%.
With `Cc1noc(C)c1CN1C[C@@H](OCc2ccccn2)[C@H]2OCCC[C@H]21`, the INHIBITION is -44.88%.
In the case of `COc1ccc(NC(=O)C(c2cccc(F)c2)N2CCOCC2)cc1` (centres undefined) it was 26.65%; in that of `CC(C)c1ccc(-n2cc(O)c(C(=O)O)n2)cc1`, 23.16%; in that of `c1ncn(CC2CN(CCCOc3ccc4c(c3)OCO4)CCO2)n1` (centres undefined), 53.98%.
For `CN(Cc1cccc(O)c1)C(=O)c1ccc(CCC(C)(C)O)cc1`, the INHIBITION turned out to be 19.75%.
Turning to `O=C(NC1CCN(Cn2nc(-c3ccccc3)oc2=O)CC1)C1CC1`, the INHIBITION is -0.69%.
As to `CC(NC(=O)Nc1ccc(-n2cncn2)cc1)C(=O)NC(C)(C)C` (centres undefined), the INHIBITION was determined as 12.01%.
`CN(CCCOc1ccccc1)S(=O)(=O)c1cnn(C)c1`: the INHIBITION is given as -2.63%.
To `CN1CCOC[C@H]1c1nc(-c2ccncc2)c[nH]1` belongs 28.45%; to `O=C(CN1C=Nc2ccccc2S1(=O)=O)NCCc1cccs1`, 6.12%; to `Cc1nc(CN(C)C2CCN(Cc3ccc4ccccc4n3)C2)no1` (centres undefined), 55.7%.
Take `Cc1cc(C)cc(NC(=O)N(CCC#N)CCCN(C)C)c1`: the INHIBITION is given as 53.81%.
As to `COc1cc(N2CCC3(CC2)CC(N2CCOCC2)C3)ncn1`, the INHIBITION amounted to 52.36%.
As to `Cn1ccc(NC(=O)CN2C[C@@H]3CC[C@H]2CN(S(C)(=O)=O)C3)n1`, the INHIBITION is on record as 48.21%.
For `Cc1cc(C2CCCN(S(=O)(=O)c3cn[nH]c3)C2)ccn1` (centres undefined), the INHIBITION was found to be 49.07%.
`CC(NCC1CCN(CCO)CC1)c1ccc(C(F)(F)F)cc1` (centres undefined): the INHIBITION was found to be 55.39%.
As for `O=C(c1cccc(CO)n1)N1CCCC1c1nc2cc(F)ccc2[nH]1` (centres undefined), the INHIBITION was -20.6%.
Regarding `CCc1nnc2n1CCN(C(C(=O)N(CC)CC)c1ccccc1)C2` (centres undefined), the INHIBITION is 47.85%.
On to `CC(C)c1nn(C)c(Cl)c1CNCc1ccc2c(c1)OCO2`, for which the INHIBITION is recorded as 35.65%.
Turning to `CN(CCCOc1ccccc1)C(=O)c1csc(-c2nnc[nH]2)n1`, the INHIBITION is given as 35.94%.
To `COCc1ccccc1NC(=O)NC(C)c1ccc(C)o1` (centres undefined) belongs 53.19%; to `CN1CCCN(c2ccc(F)cc2CNC(=O)c2ccsc2)CC1`, 31.05%; to `CCOCCC(=O)Nc1cccc(Cl)c1COC`, 1.06%.
Turning to `CC1c2ccsc2CCN1Cc1cc2c(cc1O)OCO2` (centres undefined), the INHIBITION is listed as 12.7%.
To `CN1CCN(C(=O)c2cc3sccc3n2Cc2ccccc2F)CC1` belongs -10.78%.
Consider `COc1ccccc1CN1CCC(c2nn(CCN)c3nccnc23)C1` (centres undefined), for which the INHIBITION was determined as -6.04%.
On to `COCCN1C(=O)[C@@H]2CC[C@H]1CN(c1ncccn1)C2`, for which the INHIBITION came out at 57.34%.
Take `Cc1ccc(-c2noc([C@@H]3C[C@H](NC(=O)CC(C)(C)C)CN3C)n2)cc1`: the INHIBITION amounted to 29.3%.
Consider `CCCc1n[nH]c(C2CN(CCCS(C)(=O)=O)CCO2)n1` (centres undefined), for which the INHIBITION was found to be 2.1%.
To `COc1ccc(CN2CCN(C3CCc4ccccc4C3)CC2)cc1O` (centres undefined) belongs 59.48%; to `Cc1nn(CC(C)C)c(N(C)C)c1CNCc1ccnn1C`, 9.97%.
To `CCc1ccccc1CN1CCn2nc(CNC(C)=O)cc2C1` belongs -31.66%; to `CC1CCN(c2nc3cn(Cc4cccc(F)c4)c(=O)c-3c[nH]2)CC1`, 12.59%.
Consider `Cc1ccccc1C(CC(=O)NCc1nnc(N)s1)c1ccccc1` (centres undefined), for which the INHIBITION worked out at 9.13%.
With `Cc1nc(C2CCCN(C(=O)c3ccc(S(C)(=O)=O)cc3)C2)no1` (centres undefined), the INHIBITION is recorded as -6.56%.
With `c1cncc(COCC2CNCc3nccn3C2)c1` (centres undefined), the INHIBITION was determined as 38.49%.
Turning to `CC(C)NC(=O)C1CCc2nnc(CNC(=O)c3ccc(Cl)cc3Cl)n21` (centres undefined), the INHIBITION is listed as 5.75%.
`CCN1CCN(CC(O)c2cc(Cl)ccc2Cl)CC1` (centres undefined): the INHIBITION was -31.79%.
Take `CSCCC(=O)N1CCCN(c2ccccc2C)CC1`: the INHIBITION is 0.31%.
With `Cn1c(=O)c2c(n3ncnc13)NC(=O)CC2c1cccc(Br)c1` (centres undefined), the INHIBITION came out at -13.28%.
`CN(C)C(=O)c1cccc(CN2CCOC(Cn3cncn3)C2)c1` (centres undefined): the INHIBITION stood at 74.35%.
Consider `CCc1noc(CN2CCC(C(=O)Nc3cnn(CC)c3)CC2)n1`, for which the INHIBITION turned out to be 49.9%.
Consider `CCC(=O)N1CCC2(CC1)CNC(=O)c1cc(C)ccc1O2`, for which the INHIBITION was found to be 61.99%.
